The source of these data is ChEMBL document CHEMBL4513216, “Probing the Open Global Health Chemical Diversity Library for Multistage-Active Starting Points for Next-Generation Antimalarials” (ACS Infect Dis, 2020).

Each structure is given as a SMILES string. In all, about 69,000 compounds went through this assay and about 8,600 (12%) showed an effect of 50% or more. This is one part of a sample in which strong results are shown more often than they occur.

This test has as its system Plasmodium berghei. In words: Screen against P. berghei liver stage (PbLuc), transformed with Luciferase, at 10uM. The settings on record: tested at 10 uM. The class given is functional, HepG2.
On to `COCCO[C@H]1CCN(c2ccc(C)nn2)[C@H]1Cc1cnn(C)c1`, for which the INHIBITION turned out to be 13.7%. As to `c1ccc([C@@H]2CN(Cc3ccncc3)C[C@H]2c2cc[nH]n2)cc1`, the INHIBITION is 27.2%. For the compound `CC(C)n1ncc2c1NC(=O)CC2c1ccccc1Cl` (stereo not given), the INHIBITION is 9.32%. Under `O=C(NCCCOCc1ccco1)c1cccnc1N1CCOCC1` stands 18.2%; under `CCn1cnnc1CNC(=O)c1cc(Cl)ccc1O`, -35.1%; under `Cc1nnc(C(NS(=O)(=O)c2cc(C)c(F)cc2F)C(C)C)[nH]1` (stereo not given), 38.9%.

In the case of `Cc1ncsc1C(=O)N1CCN(CCC(C)C)CC1`, the INHIBITION is given as 53.7%. Next, `Cc1ccc(CN2CCOC3(COCCN(S(C)(=O)=O)C3)C2)o1` (stereo not given): 15.4%; `CSC1(CNC(=O)N(C)Cc2sccc2C)CCOCC1`: 43.4%; `Cc1cc(NC(=O)CNC2CCCN(c3cccnn3)C2)on1` (stereo not given): 21%. Regarding `Cc1cccc(CN2CC3(CCN(S(=O)(=O)C4CC4)CC3)OCC2=O)n1`, the INHIBITION came to 7.53%.

As for `CCSCCC(C)N(C)C(=O)c1cc(C)on1` (stereo not given), the INHIBITION was -93.6%. Under `CN(Cc1ccncc1)C(CO)c1cccc(Br)c1` (stereo not given) stands 4.52%; under `Cc1cnn(C(C)C(=O)NCC2CCN(c3cnn(C)c(=O)c3)CC2)c1` (stereo not given), -9.08%; under `O=C(c1ccc(F)cc1)N1C[C@@H]2OCCN(c3ncccn3)[C@@H]2C1`, 10%. Under `Cc1ccc([C@@H]2CN(C(=O)c3ccccc3C)C[C@H]2N(C)C)cc1` stands 39.5%; under `COc1ccc(-c2cn[nH]c2)cc1CNC1CCCC1`, 9.04%.

For `Cc1csc(C(C)(C)NCCNS(C)(=O)=O)n1`, the INHIBITION is -1.75%. Under `COCCN1CCC(c2nc3ccc(-c4ccccc4)cn3n2)CC1` stands -18.4%; under `CC(Oc1ccc2c(c1)OCO2)C(=O)N1CCC(N2CCCC2)CC1` (stereo not given), -5.22%. In the case of `CN(Cc1ccc(C#N)cc1)Cn1nccc1-c1cccnc1`, the INHIBITION is given as 50.5%.

Consider `CCC1(CC)C(=O)NC(=O)N/C1=N/c1cccc(OC)c1`, for which the INHIBITION was found to be 58.2%. As for `CN(C1CCCN(c2ccccn2)C1)S(C)(=O)=O` (stereo not given), the INHIBITION was found to be -2.25%. Next, `COC(=O)c1ccc(N(C(=O)c2cc(Cl)ccn2)C(C)C)c(C)c1`: 19.4%; `COc1ccc(OC)c(-c2nc(CN(C)Cc3nncn3C)c(C)o2)c1`: 57.8%. Under `COc1ccc2cnn(CC(=O)NCC3CCCO3)c(=O)c2c1OC` (stereo not given) stands 34.5%; under `Cc1n[nH]c(C)c1-c1cc(-c2cccc(O)c2)nc(N)c1C#N`, 57.6%; under `CC(C)c1ccc(CN2CCN(C(=O)c3cc(C4CC4)[nH]n3)CC2)cc1`, 60.2%. Next, `CCc1cc(NC2CCS(=O)(=O)CC2)nc(N2CCCCC2)n1`: 23.3%; `CN(C)c1ccccc1CN1CCCC(N2CCCC2=O)C1` (stereo not given): 51.7%.

Regarding `O=C(NC[C@H]1OC[C@@H](NC2CCC2)[C@@H]1O)Nc1ccccc1`, the INHIBITION amounted to 41.9%.

As to `O=C(Cc1ccc2c(c1)CCO2)N1CCN(c2ccncc2)CC1`, the INHIBITION is reported as 15.3%. `Cc1cnc(CCN(C)C(=O)c2ccc(O)nc2C)s1`: the INHIBITION was determined as 60.2%. Under `Cc1cc(NC(=O)NCC(C)N2CCOCC2)n(C)n1` (stereo not given) stands -17%; under `COc1ccc(C(C(=O)O)N(C)CCN2CCCC2)c(C)c1` (stereo not given), 52.8%. Consider `Cc1ccnc(C2COCCN2C)n1` (stereo not given), for which the INHIBITION is listed as 8.905%. As for `CNc1nc(N2C[C@H](NC(=O)CCOC)[C@@H](C3CC3)C2)nc2c1CCC2`, the INHIBITION came to 33.4%. Next, `COCC(=O)NC1CCN(c2cccc(OC(F)(F)F)c2)C1=O` (stereo not given): 42.3%; `COc1c(C2CCCN2CC(=O)Nc2cccnc2)c(C)nn1C` (stereo not given): 19.4%. With `Cc1ccc(CN2CC(C(=O)NCC3CC3)C3(CCOCC3)C2)s1` (stereo not given), the INHIBITION was -18.5%. Turning to `Cc1cc(C2CCCN2Cc2ccc(C(=O)Nc3nccs3)cc2)on1` (stereo not given), the INHIBITION is given as 7.97%.

In the case of `Cn1cc(Cl)c(CN(Cc2ccsc2)CC2CCCO2)n1` (stereo not given), the INHIBITION is on record as 11.5%. Next, `Cc1nc(CNC(=O)NC2CCN(c3cccc(Cl)c3)C2)no1` (stereo not given): 56.3%; `C[C@H](NC(=O)C1CCCC1)c1nc2cc(-c3ccc(F)cc3)ncn2n1`: 58.1%; `CCOc1ccc(NC(=O)C2OC(c3cccs3)=NN2C(C)=O)cc1` (stereo not given): 11.5%. Under `Cc1cc(CN2CC[C@H]3C[C@H](C)O[C@@H]3C2)no1` stands 34.1%; under `OCCO[C@H]1C[C@@H](O)C12CCN(Cc1nc(C(F)(F)F)no1)CC2`, -17.8%; under `Cc1ccc(CN2CCN(c3ncnc4[nH]cnc34)CC2CCO)cc1` (stereo not given), 20%. On to `Cc1n[nH]cc1CNc1ccc2c(c1)N(C(=O)OC(C)(C)C)CCC2`, for which the INHIBITION is on record as 31.8%. Next, `O=C(c1ccc[nH]1)N1C[C@H]2CN(Cc3cccc(F)c3)C(=O)[C@H]2C1`: 8.53%; `Cc1nc(CN2CCCC2Cn2ccnc2C(C)C)nc2ccccc12` (stereo not given): 30.4%; `CC1N(c2cnn(C)c2)C(=O)COC12CCN(c1ncccn1)CC2` (stereo not given): 58.3%. Consider `c1cnn(CC2CCCCN2c2ncnc3sccc23)c1` (stereo not given), for which the INHIBITION is 18.2%. On to `Cc1cc(C(F)F)nn1CC(=O)NCc1nccn1C`, for which the INHIBITION turned out to be 8.32%. Next, `COc1ccccc1C1CCN(c2ccc3cc[nH]c3n2)CC1`: 88.2%.
